Shown is part of a subset that was picked to be rich in hits.
LDHA block = LDHA (human) enzyme inhibition | activity change, % (values are at about 110 or 230 µM) | 0.15% of 480,000 active | P00338 | purified LDHA, NADH/diaphorase-resazurin fluorescence; hits give low values; in the data active means activity change below about -30%; inconclusive means mostly about -25% to -30%;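 further: plate controls were DMSO wells for no effect and wells without enzyme for full effect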
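Human LDH5 at 2 nM final in Tris HCl pH 7.4 with 0.06 mM NADH and 0.2 mM pyruvate, reacted 5 minutes at room temperature. Remaining NADH coupled via diaphorase/resazurin; resorufin fluorescence read at 0 and 20 minutes, normalized to enzyme-free and DMSO wells.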
ClpP mod = qHTS Assay for Activators of ClpP; ATP-dependent Clp protease proteolytic subunit (Bacillus subtilis (strain 168)), P80244; purified B. subtilis ClpP, FRET peptide cleavage, 20 min; Potency, µM (titrated, usually from 57.5 µM), inactives show at the top dose activity change, negative = active; 1.9% of 340,000 active; AID 651965, 2013; active means well fitted falling curve with a large enough effect; inconclusive means small, poorly fitted or top-dose-only effect; inactive means no such curve, though single readings can be large or run the other way; further: potency means the concentration at half of the fitted maximal effect; the source files actives as falling curves though it sought activators and does not explain the sign; nearly all actives have a fitted effect of over 65% in size
Target sequence (P80244 whole entry, looked up): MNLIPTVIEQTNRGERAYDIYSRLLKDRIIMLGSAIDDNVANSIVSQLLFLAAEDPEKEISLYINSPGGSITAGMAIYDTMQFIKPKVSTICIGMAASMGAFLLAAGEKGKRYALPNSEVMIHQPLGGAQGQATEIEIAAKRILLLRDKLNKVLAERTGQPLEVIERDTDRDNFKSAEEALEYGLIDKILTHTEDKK
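ClpP 10 microg/mL final, pH 8 Tris/KCl buffer with BSA, glycerol, Tween-20; compound pinned in; FRET-FV substrate; RT 20 min; Ex320/Em430; ΔFRET vs ADEP 5.8 microM, DMSO, no enzyme.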
Mito fusion yeast = mitochondrial division inhibition or fusion activation | AID 485298 | 0.23% of 320,000 active | S. cerevisiae fusion-defective mutant growth rescue, CellTiterGlo 48 h | Potency, µM (doses to about 46.1 µM), for inactives: top-dose growth rescue (activation), most hits filed as activators; further: potency means the concentration at half of the fitted maximal effect; % of control where 0% means no effect; nearly all actives have a fitted effect of over 45% in size
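Read-out: ATP-based luminescence (CellTiterGlo, 10 min ambient) reporting growth of fusion-defective ts yeast after 48 hours at 37C on glycerol/ethanol YPEG medium in the presence of compound.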
mIDH1 inhibitor = blocks human mutant IDH1 R132H enzyme; Potency, µM (highest dose often 76.6 µM), for the others: top-dose activity change, negative = inhibition, usual class: inhibitors; IDH1-R132H enzyme, NADPH consumption, diaphorase/resazurin fluorescence; 0.093% of 390,000 active; AID 602179; O75874; further: potency means the concentration at half of the fitted maximal effect; on the % scale 0 is the no-effect control and ±100 the full control effect; nearly all actives have a fitted effect of over 65% in size
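IDH1-R132H (0.5 ug/mL dispensed) in pH 7.5 Tris buffer was preincubated 30 min with compound, then given a substrate mix of 0.016 mM NADPH and 2 mM alpha-KG for 80 min at room temperature; remaining NADPH was read by diaphorase/resazurin fluorescence.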
ASM inhibitor = human S-ASM enzyme inhibition; Potency, µM (doses to about 57.5 µM), for inactives: at the top dose activity change, negative = inhibition, actives largely listed as inhibitors; P17405; 0.006% of 340,000 active; placental ASM, HMU-PC fluorogenic substrate, 60 min; further: potency means the concentration at half of the fitted maximal effect
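Human placenta-derived ASM preincubated with compound 10 min at room temperature, then reacted with 9 uM (final) fluorogenic HMU-PC substrate for 60 min at 37 C. Stop solution raises pH to 10; fluorescence read at Ex 386/Em 447 nm.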
RGS4 inh = human RGS4 inhibition. Potency, µM (titrated, usually from 114 µM), for inactives: at the top dose activity change, negative = inhibition, actives largely listed as inhibitors. 0.039% of 390,000 active. P49798. Transcreener GDP fluorescence polarization, RGS4-accelerated GTP hydrolysis; further: potency means the concentration at half of the fitted maximal effect; on the % scale 0 is the no-effect control and ±100 the full control effect; nearly all actives have a fitted effect of over 75% in size
Target sequence (P49798 whole entry, looked up): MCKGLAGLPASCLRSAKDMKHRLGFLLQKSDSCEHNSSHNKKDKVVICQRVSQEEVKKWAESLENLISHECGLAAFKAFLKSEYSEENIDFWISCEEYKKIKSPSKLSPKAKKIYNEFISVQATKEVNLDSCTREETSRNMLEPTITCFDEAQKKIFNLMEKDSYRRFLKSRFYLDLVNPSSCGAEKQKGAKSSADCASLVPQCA
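MLSMR compounds (23 nl, pin-transferred) preincubated 10 min at room temperature with a 500nM (2x) first reagent, then RGS4 at 900nM (2x) plus Transcreener GDP mix added; fluorescence polarization (620/688 nm) read before and after 90 min at 30 °C.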
* marks the source's active call; other numbers are inactive results; i = inactive; ? = inconclusive; · = no result given; ! = not active in a repeat; [ ] = remark or other dose. Unless noted, the call rests on the fitted dose curve; in most records, active means well fitted curve in the direction sought with a large enough effect; inconclusive means small, poorly fitted or top-dose-only effect, or another doubt; inactive means no such curve, though single readings can be large; an effect the other way counts as inactive or inconclusive.

SMILES	LDHA block	ClpP mod	Mito fusion yeast	mIDH1 inhibitor	ASM inhibitor	RGS4 inh
CC(=O)Nc1ccc(-c2ccc(NC(C)=O)cc2)cc1	-15.4	·	2.4%	-4.0%	1.3%	21.9%
O=C(Cn1cnnn1)Nc1cccc(S(=O)(=O)N2CCCCC2)c1	-1.6	·	8.3%	7.3%	2.1%	19.9%
COc1cc2oc(=O)c(CC(=O)NC3CC3)c(C)c2cc1Cl	-4.1	·	·	·	·	·
CCc1nc2ccc(C(=O)Nc3ccc(C)cn3)cc2nc1CC	25.8	·	·	·	·	·
COc1ccc(-c2c(C)oc3c(CN4CCN(C)CC4)c(O)ccc3c2=O)cc1	-1.5	5.2%	-8.3%	0.4%	26.8%	4.6%
CCCCn1c(N)c(N(CCOC)C(=O)CCCc2nc3ccccc3s2)c(=O)[nH]c1=O	1.0	35.5µM*	-3.3%	-1.7%	7.9%	-6.0%
O=S(=O)(c1cccc(-c2cn3cc(Cl)ccc3n2)c1)N1CCOCC1	-1.3	28.2µM*	-1.3%	15.8%	-2.0%	-35.1%
CCN(CC)CC(=O)Nc1c2c(nc3ccccc13)N(C)CC2	?	-2.3%	-2.3%	5.3%	412.7%	11.3%
CCN(CC)C(=O)Cc1c(O)c2ccccc2[nH]c1=O	-0.5	3.5%	-11.4%	-4.6%	-0.5%	19.3%[11.4 µM]
O=c1oc2c3c4c(cc2c2c1CCC2)OCCN4CCC3	8.3	17.8µM*	9.1%	?	i	-18.1%
CN(CC(=O)N(C1CCCCC1)C1CCS(=O)(=O)C1)c1ccc2ccccc2c1 (stereo not given)	29.4	·	·	·	·	·
OC(COc1ccccc1)CN1CCCCC1 (stereo not given)	1.0	31.6µM*	·	4.1%	2.6%	?
NC(N)=NC(N)=Nc1ccc2ccccc2c1	-1.5	-0.1%	31.6µM*	-5.1%	3.9%	9.9%
Cc1ccc(Cn2cccc(NC(=O)NC3CCCCC3)c2=O)cc1	3.7	?	5.4%	4.2%	-3.3%	16.4%
COc1ccc(-c2cnnn2-c2ccc(NC(=O)/C=C/c3ccc(OC)c(OC)c3)cc2)cc1	-9.6	?	-0.4%	-6.6%	-1.7%	-15.8%
O=C(Cc1n[nH]c(=O)c2ccccc12)N1CCN(c2ccccc2F)CC1	-0.7	·	·	·	·	·
O=C(c1ccc(Cl)cc1)N1CCCC(C(=O)N2CCN(c3ccccc3)CC2)C1 (stereo not given)	-0.5	-0.6%	-2.7%	0.8%	2.1%	22.7%
COc1ccc(/C=C(/NC(=O)c2ccco2)C(=O)N2CCCCC2)cc1	-0.6	14.1µM*	4.7%	9.0%	-3.1%	-2.0%
Cc1nc2nc(Cc3ccccc3)nn2c(C)c1Cl	-12.7	-6.5%	-4.6%	5.4%	1.6%	16.5%
CCOC(=O)c1c(NC(=O)c2ccoc2C)sc2c1CCC(C(C)(C)C)C2 (stereo not given)	5.7	·	·	·	·	·
Cc1cc2nn(-c3cccc4ccccc34)nc2cc1NC(=O)c1cccs1	-0.4	14.1µM*	9.7%	1.8%	27.4%	-7.7%
CCN(C(=O)CSc1nc(-c2ccccc2)c(-c2ccccc2)[nH]1)C1CCS(=O)(=O)C1 (stereo not given)	1.2	25.1µM*	-1.4%	1.4%	50.2%	-32.0%
O=C1c2ccccc2NC(c2ccccn2)N1c1ccccc1F (stereo not given)	-6.6	31.6µM*	-1.2%	7.6%	238.8%	21.8%
Cc1ccccc1C(=O)NC1CCCC(C(F)(F)F)C1 (stereo not given)	2.7	·	·	·	·	·
CCC(=O)NCCc1cc2cc(C)c(C)cc2[nH]c1=O	0.5	15.8µM*	0.3%	-7.8%	4.3%	-5.9%
SMILES	LDHA block	ClpP mod	Mito fusion yeast	mIDH1 inhibitor	ASM inhibitor	RGS4 inh
CC(=O)Nc1sc2c(c1C#N)CCC(C)C2 (stereo not given)	-1.9	·	0.5%	18.0%	4.3%	19.3%
COc1cc(C2Nc3ccccc3C(=O)N2c2ccccc2OC)ccc1O (stereo not given)	-3.4	31.6µM*	-1.7%	3.7%	26.5%	-12.3%
Cc1ccc(S(=O)(=O)N[C@@H](Cc2ccccc2)C(=O)CCl)cc1	-3.8	-0.2%	-37.0%	-12.9%	-4.5%	7.52µM*
Nc1nc2ccccc2nc1N	-2.9	14.1µM*	1.9%	2.1%	3.9%	-32.9%
N#Cc1ccc(S(=O)(=O)NCC(=O)OCC(=O)N2CCCC2=O)cc1	-12.0	14.1µM*	-3.8%	9.5%	3.9%	3.2%
O=c1ccc2ccc(OCc3nnc(-c4ccccc4Br)o3)cc2o1	-3.3	?	-1.4%	3.6%	54.8%	4.5%
CCCCNC(=O)OCC(CC)NC(=O)OC(C)C (stereo not given)	-0.6	28.2µM*	-4.9%	1.2%	1.7%	-0.1%
Cc1ccccc1OCCNC(=O)CNC(=O)c1ccccc1O	10.7	28.2µM*	1.8%	0.5%	-4.8%	-28.3%
COc1ccc(NC(=O)c2cc(OC)c(OC)c(OC)c2)cc1NS(C)(=O)=O	1.5	·	·	·	·	·
O=C(NC1CCCc2ccccc21)c1ccccc1 (stereo not given)	0.7	-2.8%	5.5%	1.3%	-2.5%	-3.0%
Cc1cc(C)nc(Nc2nc(C)c3cc(C)c(C)cc3n2)n1	-4.4	·	·	·	·	·
C/C(=N/NC(=O)c1ccc2c(c1)OCO2)c1ccc(Br)s1	-33.3*	0.1%	13.8%	7.2%	0.1%	-28.3%
Cc1[nH]c2ccccc2c1C(=O)C(=O)NCCCC(N)=O	-1.0	·	·	·	·	·
Cc1nc(-n2nc(C)c(Cl)c2C)sc1C(=O)Nc1ccc(F)cc1	-4.6	·	·	·	·	·
Cc1ccc(C2C3=C(CC(C)(C)CC3=O)Nc3onc(C)c32)cc1 (stereo not given)	-0.1	31.6µM*	20.4%	0.2%	171.8%	12.0%
O=C(CCl)N1c2ccccc2S(=O)c2ccccc21	4.5	·	·	·	·	·
CCOC(=O)c1ccc(COC(=O)CCc2nc3ccccc3[nH]c2=O)o1	-2.8	31.6µM*	1.5%	8.7%	3.4%	16.4%
CS/C(Nc1cc(Cl)ccc1Cl)=C(/C#N)C(=O)c1ccco1	-47.7*	-0.4%	4.3%	5.2%	37.8%	21.8%

High-throughput results as filed in PubChem BioAssay.
